In all, about 310,000 compounds went through this assay and about 14,000 (4.5%) showed an effect of 50% or more. The effect is printed as a negative number. What follows is part of a selection rich in strong results, with near analogues and random picks from the rest.
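Note: peak tail current of the secondary pulse compared with the same well before compound.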

Chain of human ether-à-go-go-related gene (hERG) potassium channel (Q12809 whole entry, looked up): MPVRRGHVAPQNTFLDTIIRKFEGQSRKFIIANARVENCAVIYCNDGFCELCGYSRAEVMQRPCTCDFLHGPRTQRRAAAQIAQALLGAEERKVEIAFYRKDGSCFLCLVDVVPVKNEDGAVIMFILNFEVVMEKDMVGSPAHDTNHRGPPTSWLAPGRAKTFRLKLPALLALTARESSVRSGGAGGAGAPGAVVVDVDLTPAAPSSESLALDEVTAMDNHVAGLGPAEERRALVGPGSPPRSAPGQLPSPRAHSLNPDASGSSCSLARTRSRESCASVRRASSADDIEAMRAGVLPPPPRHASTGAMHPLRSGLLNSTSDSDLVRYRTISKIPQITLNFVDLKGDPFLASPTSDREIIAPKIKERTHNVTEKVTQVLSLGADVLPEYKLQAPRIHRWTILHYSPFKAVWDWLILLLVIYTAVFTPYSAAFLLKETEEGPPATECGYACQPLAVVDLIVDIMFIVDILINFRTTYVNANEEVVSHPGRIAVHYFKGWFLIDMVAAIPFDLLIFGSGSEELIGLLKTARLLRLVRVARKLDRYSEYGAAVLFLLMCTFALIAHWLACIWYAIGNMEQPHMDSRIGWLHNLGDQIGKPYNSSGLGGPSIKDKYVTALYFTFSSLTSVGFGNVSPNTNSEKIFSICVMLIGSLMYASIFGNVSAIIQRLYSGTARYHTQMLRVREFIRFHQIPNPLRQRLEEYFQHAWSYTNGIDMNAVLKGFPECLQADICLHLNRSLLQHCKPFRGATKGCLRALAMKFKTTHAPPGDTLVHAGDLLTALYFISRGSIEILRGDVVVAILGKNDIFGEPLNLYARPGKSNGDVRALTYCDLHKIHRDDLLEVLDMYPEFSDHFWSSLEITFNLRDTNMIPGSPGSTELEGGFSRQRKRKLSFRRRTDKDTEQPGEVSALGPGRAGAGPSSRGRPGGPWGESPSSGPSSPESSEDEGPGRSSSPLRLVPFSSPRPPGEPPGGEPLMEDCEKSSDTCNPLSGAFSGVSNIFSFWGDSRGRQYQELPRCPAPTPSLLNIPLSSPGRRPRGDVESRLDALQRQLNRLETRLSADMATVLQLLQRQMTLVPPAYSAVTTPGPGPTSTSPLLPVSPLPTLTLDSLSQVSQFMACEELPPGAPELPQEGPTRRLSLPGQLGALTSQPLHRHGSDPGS

The assay concerns the target human ether-à-go-go-related gene (hERG) potassium channel (human, UniProt Q12809). In words: primary screen, population patch clamp on CHO cells stably expressing hERG; higher = less effect of the substance.
For `Cn1c(CCCOc2ccc(Cl)cc2Cl)nnc1SCC(=O)Nc1cccc(F)c1`, the “hERG current change (%, negative = inhibition) at 10uM” value is on record as -3.24%.

With `CCCOc1ccc(CC(CC(=O)O)(C(=O)O)C(=O)O)cc1`, the “hERG current change (%, negative = inhibition) at 10uM” value is given as 13.5%. Next, `CSCC(=O)NC1CCCc2c1cnn2-c1cc(F)cc(F)c1` (centres unmarked): -12.6%. Regarding `Cc1ccc2oc(=O)c3cc(C(=O)NCCCN4CCN(C)CC4)sc3c2c1`, the “hERG current change (%, negative = inhibition) at 10uM” value is reported as -5.62%. Next, `CC(C)N1CCC(N2CCN(Cc3cc(F)ccc3-n3cccn3)CC2CCO)CC1` (centres unmarked): -8.1%; `COc1ccccc1-n1c(SCC(=O)NC2CC2)nc2ccccc2c1=O`: -23.1%.

`O=C(CCS(=O)(=O)Cc1ccccc1)N1CCc2ccccc2C1`: the “hERG current change (%, negative = inhibition) at 10uM” value is -0.206%. Next, `COc1cccc(/C=C2/Sc3ccc(C(=O)NCCN4CCCCCC4)cc3NC2=O)c1`: -47.3%; `COc1ccccc1NC(=O)/C(C#N)=C/c1ccc(OCCN2CCOCC2)c(OC)c1`: -6.48%.

Regarding `Cc1oc(-c2ccccc2Cl)nc1CS(=O)CC(=O)NC1CC1` (centres unmarked), the “hERG current change (%, negative = inhibition) at 10uM” value is 7.58%. Next, `CCN1CCN(c2nc3ccccc3n3cnnc23)CC1`: -14.8%. Turning to `O=C(N/C(=C/c1cccs1)C(=O)N1CCCCCC1)c1ccccc1`, the “hERG current change (%, negative = inhibition) at 10uM” value is listed as -21%. Next, `O=C(Nc1ccccc1SCC1CSc2nc3ccccc3c(=O)n21)c1ccccc1Cl` (centres unmarked): -70.5%; `Cc1cc(C)c2nc(N3CCC(C(=O)NCCCN4CCCCC4)CC3)sc2c1`: -37.2%; `O=C(CSc1nc2c(sc3ccccc32)c(=O)n1CCCN1CCCC1)NCc1ccco1`: -73%. Next, `O=C(c1ccccc1)N1CCN(C(=O)c2ccc(OC(F)(F)F)cc2)CC1`: -62.8%; `O=C(Nc1ccc(Cl)cc1)Nc1cccnc1`: -50.7%. Next, `COc1ccc(CNC(=O)c2cc(-c3cccs3)on2)cc1`: -2.38%; `O=c1[nH]c(CN2CCCC2)nc2sc3c(c12)CCC3`: 20.5%. With `CCOC(=O)c1cnc2ccc(OC)cc2c1NCCc1ccc(OC)c(OC)c1`, the “hERG current change (%, negative = inhibition) at 10uM” value is reported as -76.6%. Next, `O=[N+]([O-])c1ccc(SCCc2ccncc2)cc1`: -63.7%; `COc1ccc(OC)c(C2Nc3ccccc3NC3=C2C(=O)CC(C)(C)C3)c1` (centres unmarked): 15.4%. `COCCn1c(=N)c(S(=O)(=O)c2ccc(F)cc2)cc2c(=O)n3ccccc3nc21`: the “hERG current change (%, negative = inhibition) at 10uM” value is on record as -25.5%. Next, `O=C(C1=C[C@H](c2coc3ccccc3c2=O)C[C@H](OCCCCO)O1)N1CCOCC1`: -16%. Consider `O=C(CSc1ccccn1)Nc1ccc(Cl)c([N+](=O)[O-])c1`, for which the “hERG current change (%, negative = inhibition) at 10uM” value is on record as -19.6%.

Consider `CCCCc1nc2ccccc2c(C(=O)O)c1C`, for which the “hERG current change (%, negative = inhibition) at 10uM” value was 7.29%. Next, `CN(C)Cc1nc2ccccc2c(=O)n1Cc1nc(-c2cccc([N+](=O)[O-])c2)cs1`: -36.9%.

With `O=C(Nc1ccccn1)c1cccc(S(=O)(=O)N2CCCC2)c1`, the “hERG current change (%, negative = inhibition) at 10uM” value was 9.44%.

For the compound `CCOc1ccc(OCc2ccc(C(=O)N3CCc4ccccc4C3)o2)cc1`, the “hERG current change (%, negative = inhibition) at 10uM” value was -10.4%. Next, `CCOc1ccc(C(=O)CCC(=O)N(CC)CC(=O)NCc2cccs2)cc1`: -19.9%. Next, `CC(=O)N1CCN(c2ccccc2NC(=O)COc2ccc(Br)cc2)CC1`: -9.2%.

Regarding `Cc1cccc(C(=O)N(CCc2ccccc2)Cc2ccccc2)c1[N+](=O)[O-]`, the “hERG current change (%, negative = inhibition) at 10uM” value is 4.17%. Next, `COc1ccc(OC)c(COC(=O)c2cc([N+](=O)[O-])ccc2N2CCOCC2)c1`: -18%; `CCN(CC)CCOC(=O)CCc1cccc2ccccc12.O=C(O)C(=O)O`: -42.6%; `COc1ccc(-n2c(SC(C)C(=O)N3CCOCC3)nc3ccccc3c2=O)cc1` (centres unmarked): 6.84%. Next, `CCOC(=O)C1CCN(CCC(=O)Nc2ccc(Br)cc2)CC1`: -63.5%; `COc1ccc(CC(=O)Nc2cc(C)on2)cc1`: 5.74%. Next, `Cc1ccccc1NC(=S)N(CCN(C)C)C(C)c1cccnc1` (centres unmarked): -50.1%; `O=C(CNCc1ccco1)Nc1cc(S(=O)(=O)N2CCOCC2)ccc1N1CCCC1`: -14.4%.

On to `O=C(CCCC1=NS(=O)(=O)c2ccccc2N1)N1CCN(c2ccc(Cl)cc2)CC1`, for which the “hERG current change (%, negative = inhibition) at 10uM” value was -61.1%. Next, `CN(C)CCNc1nc2c(c(=O)[nH]c(=O)n2C)n1CC(O)COc1ccc(Cl)cc1` (centres unmarked): -20%. Next, `Cc1c(C(=O)NCC2CCCO2)oc2ccc3c(c12)C(=O)CC(C)(C)O3` (centres unmarked): 2.71%. `Cc1nonc1CN(C)C(=O)c1cc(COc2ccc(F)cc2Cl)on1`: the “hERG current change (%, negative = inhibition) at 10uM” value is -4.29%.

For `CCOc1ccccc1C(=O)OCC(=O)NCC1CCCCC1`, the “hERG current change (%, negative = inhibition) at 10uM” value is listed as -7.31%.
